Screening results deposited in PubChem BioAssay by National Center for Advancing Translational Sciences (NCATS).
In the library only some 9.2% were active in any assay of this set; here they are far more common.
Rab9 promoter act: Rab9 promoter activation; Huh7 Rab9 promoter-luciferase reporter, luminescence, 24 h; Potency, µM (doses to about 9.22 µM), for the others: top-dose activation, negative = inhibition, most hits filed as activators; actives 2.8% (n = 320,000); AID 485297; further: % of control where 0% means no effect; nearly all actives have a fitted effect of over 60% in size
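Steps: seed 1500 Huh7 Rab9-luc cells per well, rest 2 h at 37 °C; add compound in DMSO; incubate 24 h; add luciferase reagent, 10 min ambient; read luminescence.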
SMN2 splice up: SMN2 splice variant enhancement | HEK293 SMN2-luciferase splicing reporter, luminescence, 30-36 h | Potency, µM (titrated, usually from 46.1 µM), for the others: at the highest dose activity change, positive = activation, usual class: activators | actives 2.8% (n = 210,000) | AID 1458; further: % of control where 0% means no effect; nearly all actives have a fitted effect of over 55% in size
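HEK293 cells carry an SMN2 minigene-luciferase reporter in which exon 7 inclusion puts luciferase in frame. Cells were seeded at 2000 cells/well, attached for 10-12 hours, then exposed to compounds for 30-36 hours at 37C before ONE-Glo luminescence.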
NPC1 promoter act: activates the NPC1 promoter. Potency, µM (doses to about 9.22 µM), for inactives: at the top dose activation, usual class: activators. Huh7 NPC1 promoter luciferase reporter, 24 h. actives 2.4% (n = 320,000); further: % of control where 0% means no effect; nearly all actives have a fitted effect of over 60% in size
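In 1536-well qHTS, Huh7 cells harboring an NPC1 promoter–luciferase construct received compound for 24 h; activation was quantified by luminescence following luciferase reagent addition.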
ELG1 repair inh: inhibitors of ELG1-dependent DNA repair in HEK293T cells | Potency, µM (doses to about 46.1 µM), inactives show at the top dose activity change, negative = inhibition, actives largely listed as inhibitors | AID 504467 | actives 2.3% (n = 330,000) | HEK293T ELG1-luciferase reporter, luminescence, 16 h; DNA damage induced by 5-fluorouridine; further: on the % scale 0 is the no-effect control and ±100 the full control effect; nearly all actives have a fitted effect of over 55% in size
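Luminescence from the luciferase reporter, measured 30 min after ONE-Glo reagent at room temperature, was the read-out. Beforehand, 2,000 cells per well were exposed for 16 hr at 37 °C to 5-fluorouridine together with compound or vehicle.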
FLuc modulator: firefly luciferase modulation, counter-screen for miR-21 project; purified FLuc, Km substrates, luminescence inhibition; Potency, µM (top dose mostly 57.5 µM), for inactives: top-dose activity change, negative = inhibition, usual class: inhibitors; actives 6.9% (n = 360,000);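 further: plate controls were vehicle for no effect and reference inhibitor for full effect; nearly all actives have a fitted effect of over 55% in size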
Target sequence (P08659 whole entry, looked up): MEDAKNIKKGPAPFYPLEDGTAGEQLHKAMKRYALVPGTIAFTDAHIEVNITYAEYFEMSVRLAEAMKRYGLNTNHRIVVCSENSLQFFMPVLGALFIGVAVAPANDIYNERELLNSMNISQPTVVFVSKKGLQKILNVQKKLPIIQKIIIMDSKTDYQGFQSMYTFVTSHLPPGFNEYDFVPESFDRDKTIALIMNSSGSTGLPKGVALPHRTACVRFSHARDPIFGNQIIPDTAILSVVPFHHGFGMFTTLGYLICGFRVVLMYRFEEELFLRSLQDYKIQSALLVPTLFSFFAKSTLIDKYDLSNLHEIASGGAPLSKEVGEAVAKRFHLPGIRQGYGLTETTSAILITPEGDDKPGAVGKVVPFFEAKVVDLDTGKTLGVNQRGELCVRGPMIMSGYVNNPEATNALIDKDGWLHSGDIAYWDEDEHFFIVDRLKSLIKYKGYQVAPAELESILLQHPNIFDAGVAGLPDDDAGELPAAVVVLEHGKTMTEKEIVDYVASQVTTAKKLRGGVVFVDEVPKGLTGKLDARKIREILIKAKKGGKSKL
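Purified P. pyralis luciferase (10nM final) with 10uM D-luciferin and 10uM ATP (Km levels) in 50mM Tris acetate pH 7.5, 10mM Mg acetate, 0.01% Tween-20, 0.05% BSA; qHTS 6-point titration, ~60 µM downward; luminescence read.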
ELG1 genotox: inducers of genotoxicity in HEK293T ELG1-luciferase cells; AID 504466; HEK293T ELG1-luciferase reporter, luminescence, 16 h; actives 1.3% (n = 330,000); Potency, µM (top dose mostly 46 µM), inactives show top-dose activity change, positive = activation, most hits filed as activators; further: % of control where 0% means no effect; nearly all actives have a fitted effect of over 60% in size
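After overnight (16 hr) compound treatment at 37 °C, ELG1-luciferase HEK293T cells were lysed with ONE-Glo; luminescence quantified 30 min later at room temperature.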
Starred values were filed as active, the others as inactive; ? = inconclusive; . = not tested or not shown; [ ] = another dose, or the depositor's remark. The call rests on the fitted dose curve; in most records, active means well fitted curve in the direction sought with a large enough effect; inconclusive means small, poorly fitted or top-dose-only effect, or another doubt; inactive means no such curve, though single readings can be large; an effect the other way counts as inactive or inconclusive. Potency means the concentration at half of the fitted maximal effect.

SMILES	Rab9 promoter act	SMN2 splice up	NPC1 promoter act	ELG1 repair inh	FLuc modulator	ELG1 genotox
CC(C)OC(=O)CSc1nnc(-c2ccc(Cl)cc2Cl)o1	-0.7%	17.8%	5.5%	7.8%	10.7µM*	-2.6%
Cc1cc(OCC(=O)Nc2cccc(S(=O)(=O)NC3=NCCCCC3)c2)ccc1Cl	-0.2%	-14.2%	-0.4%	-17.4%	16.9µM*	-4.7%
CC(=O)Nc1ccc(/C=C2/Sc3ccccc3C2=O)cc1	-7.7%	25.9%	-0.5%	?	0.757µM*	?
Cc1cc(C)nc(SCC(=O)N/N=C/c2ccc3c(c2)OCO3)n1	27.9%	.	?	?	9.53µM*	?
CCC(C)c1ccccc1NC(=O)CN(CC)CC(=O)Nc1ccc2c(c1)OCCO2 (stereo unspecified)	.	.	.	0.6%	.	-2.8%
O=C(c1csnn1)N1CCC2(CC1)CN(c1ccccn1)C2	.	-19.2%	.	.	.	.
NCC1O[C@@H](O[C@@H]2C(O)[C@H](O[C@H]3OC(CO)C(O)C(N)C3O)[C@@H](N)C[C@H]2N)C(N)C(O)C1O (stereo partly specified)	.	5.3%	.	.	.	.
Cn1ncc(SCc2ccccc2)c(Cl)c1=O	-25.7%	.	-6.0%	8.2µM*	-3.7%	-6.0%
COc1ccc(-c2nnc(Nc3nc4c(OC)cccc4s3)o2)cc1	-8.9%	1.0%	6.6%	-11.6%	5.36µM*	?
CCCc1cc(=O)[nH]c(SCC(=O)Nc2sc3c(c2C#N)CCC(C)C3)n1 (stereo unspecified)	-1.9%	-17.0%	-2.9%	10.1%	26.9µM*	3.5%
COC(c1ccccc1)c1nnc(CCC(=O)NC2CCCCC2)o1 (stereo unspecified)	-3.1%	.	-2.5%	9.2%	-15.6%	-1.4%
COc1ccc(-c2csc(-c3cccnc3)n2)cc1C	2.82µM*	.	?	?	7.57µM*	?
Cc1ccc2nc(NC(=O)c3ccc4c(c3)OCO4)sc2c1	1.12µM*	11.2µM*	1.58µM*	?	0.953µM*	13.9%
COn1c(-c2ccc(Cl)cc2)nc2ccc(Cl)cc21	?	12.6%	29.8%	?	9.53µM*	9.7%
COC(=O)c1ccc2c(c1)N(Cc1nc(-c3cccc(C)c3)oc1C)C(=O)C1CCCN21 (stereo unspecified)	2.3%	10µM*	0.5%	3.7%	-1.3%	8.9%
CCC(Oc1ccccc1)C(=O)Nc1cc(-c2ccccc2F)nn1-c1ccccc1 (stereo unspecified)	.	.	.	.	-9.3%	.
CCCNC(=O)CN1C(=O)c2c(c3ccccc3n2C)C1c1ccc(OC)cc1 (stereo unspecified)	.	.	.	.	-9.7%	.
COC(=O)c1sc(NC(=O)COc2ccccc2C)nc1C	?	4.7%	10.8%	?	?	?
Cc1ccc(OCc2cc(C(=O)Nc3ccccc3)oc2C)cc1	17.1%	6.7%	22.0%	?	19µM*	?
Cc1cc(C)n2nc(N)c(N=Nc3ccccc3)c2n1	24.8%	.	5.9%	16.3%	15.1µM*	6.1%
O=C(Nc1ccc(-c2n[nH]c(=S)o2)cc1)c1ccccc1Cl	22.1%	.	18.9%	?	10.7µM*	10.6%
CCc1ccc(C2Sc3ccccc3NC3=C2C(=O)c2ccccc23)cc1 (stereo unspecified)	.	-78.8%	.	.	10.7µM*	.
COc1cccc(C=Nc2ccc3c(c2)OCCO3)c1O	-0.7%	18.8%	7.4%	?	19µM*	?
CCN1CCN(c2ccc(S(=O)(=O)N3CCCCC3)cc2NC(=O)COc2ccc(Cl)c(C)c2)CC1	1.4%	.	0.3%	23.1µM*	-1.1%	-19.4%
Cc1ccc2nc(SCC(=O)N3CCCC3)nc(=O)n2c1	-5.9%	.	-1.7%	23.5%	1.8%	3.3%
SMILES	Rab9 promoter act	SMN2 splice up	NPC1 promoter act	ELG1 repair inh	FLuc modulator	ELG1 genotox
O=C1/C(=C/c2ccncc2)CCc2ccccc21	-4.1%	.	-0.4%	-7.5%	8.49µM*	3.9%
CSc1ccccc1OCc1cc(C(=O)N2CCN(c3ccccc3)CC2C)no1 (stereo unspecified)	4.47µM*	.	?	?	15.1µM*	13.4%
COCCN1C(=O)c2oc3ccc(C)cc3c(=O)c2C12C(=O)N(C)c1ccccc12 (stereo unspecified)	.	4.5%	.	.	-6.3%	.
OCc1nc2ccccc2n1CCCOc1ccc(Br)cc1	.	-9.0%	.	.	10.7µM*	.
CN1CCN(c2ncc3c(n2)CCN(Cc2ccc(Br)s2)C3)CC1	.	.	.	.	0.8%	.
Cc1ccccc1OCC(=O)OCc1cc(=O)n2nc(C3CC3)sc2n1	.	.	.	.	3.8%	.
COc1ccccc1-n1cnc2sc(-c3ccccc3)cc2c1=O	2.82µM*	-20.3%	?	?	10.7µM*	5.4%
Cc1ccc(Nc2c3c(nc4ccccc24)CCC3)cc1F	.	-29.7%	.	.	-2.3%	.
O=C(NCCc1c[nH]c2ccccc12)c1cnc2n(c1=O)CCS2	4.47µM*	?	?	?	?	13.0%
O=C(CSc1ccc(-c2ccc(F)cc2)nn1)N1CCOCC1	13.5%	-24.0%	11.9%	26.3%	-0.9%	?
Clc1cccc(-c2nc3nc4ccccc4nc3n2Cc2ccccc2)c1	-7.5%	-12.2%	-2.2%	?	-4.7%	0.0%
CCCn1nc(C(=O)NNC(=O)c2ccc(C)c(C)c2)c2ccccc2c1=O	.	.	.	?	.	-1.9%
CC1CCc2c(sc(NC(=O)CSc3nnc(-c4ccccc4)o3)c2C#N)C1 (stereo unspecified)	1.1%	8.6%	-2.4%	27.1%	2.1%	9.4%
Cc1ccc(C(=O)Nc2ccc3c(c2)C(=O)N(CC2CCCO2)C3=O)cc1 (stereo unspecified)	1.6%	.	9.0%	?	4.78µM*	-9.7%
Cc1[nH]c2ccccc2c1C(=O)COc1ccccc1F	22.2%	.	16.3%	?	21.3µM*	12.8%
COc1ccc(-c2cn3c(C)c(C(=O)NC(C)C)sc3n2)cc1	?	-3.6%	24.4%	16.5%	?	14.9%
N#Cc1ccc2c(c1)C[C@]1(CCCCN3C(=O)c4ccccc4C3=O)Oc3c(c(=O)oc4ccc(F)cc34)C2O1	-4.7%[1.84 µM]	.	2.5%[1.84 µM]	.	0.7%[11.5 µM]	.
